From the supplement of paper PMC7411640
Structures can show the parent of a compound that is named as a salt.

Tested on: MDA-MB-468
Test: phospho-S6 immunofluorescence (DAPI-normalised), per-plate z-score; higher = higher phospho-S6 signal (less pathway suppression)
Settings: 24 h
Experimental: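 GPCR-targeted compound library (MedChemExpress HY-L006) tested on MDA-MB-468 PTEN-null TNBC cells in 384-well plates at 0.1, 1 or 10 uM, combined with vehicle, GDC0941 450 nM or lapatinib 1 uM, for 24 h. Phospho-S6 (S240/244) immunofluorescence normalised to DAPI and expressed as a per-plate z-score; values are the mean of biological triplicates.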

| SMILES | phospho-S6 immunofluorescence (z-score) (co-treatment: GDC0941 450 nM) | phospho-S6 immunofluorescence (z-score) (co-treatment: lapatinib 1 uM) | phospho-S6 immunofluorescence (z-score) (co-treatment: vehicle) |
| --- | --- | --- | --- |
| CC1=C(C)C(=O)C(C(CCCCCC(=O)O)c2ccccc2)=C(C)C1=O (configuration not stated) [Seratrodast] (compound 10 µM) | 1.01 | 1.15 | 0.08 |
| COc1cc2c(NC3CCN(C(C)C)CC3)nc(N3CCC(F)(F)CC3)nc2cc1OCCCN1CCCC1 (compound 10 µM) | 1.81 | 3.34 | 1.97 |
| C[C@@H](NCCCc1cccc(C(F)(F)F)c1)c1cccc2ccccc12 [Cinacalcet (hydrochloride)] (compound 10 µM) | -5.88 | -11.2 | -9.18 |
| CC(C)(C)NCC(O)c1cc(O)cc(O)c1 (configuration not stated) [Terbutaline (sulfate)] (compound 10 µM) | 0.52 | 1.51 | 1.44 |
